Assay results taken from PubChem BioAssay AID431 (Sanford-Burnham Center for Chemical Genomics, 2006).
About 1,100 (1.7%) of roughly 63,000 compounds were called active. The entries come from a sample that favours actives as a whole. Measured potencies and affinities stand elsewhere. Unmarked numbers belong to inactive results.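 How the source made its calls: active means compounds whose percent cytotoxicity in the single-dose primary screen, scaled between solvent and toxic-drug controls, exceeds 50; inactive means the rest.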

Assay: viability loss of HPDE-C7K cells – cell-based, fluorescence, HTS, primary screen (AID 431);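 further: 0% = DMSO solvent wells and 100% = doxorubicin-treated wells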
Conditions: HPDE-C7K KRASV12 cells, Alamar Blue viability, 48 h; at 10 µM; active compounds read high

Structure (SMILES)	cytotoxicity
CC1CCc2c(nc3ncnn3c2N2CCN(c3ccccc3F)CC2)C1 (stereo not drawn)	-5.6%
COc1ccc(C/C(O)=C(\C#N)c2nc3ccccc3s2)cc1	46.6%
CCN(C(=O)COc1ncnc2ccc(Br)cc12)C1CCS(=O)(=O)C1 (stereo not drawn)	-5.5%
O=C(c1cc(-c2cccs2)on1)N1CCOCC1	2.8%
COc1ccccc1C1C=C(c2ccc(C)cc2)Nc2nnnn21 (stereo not drawn)	-8.9%
Cc1cc(C)nc(NCCCc2ccccc2)n1	-12.4%
CCn1c2ccccc2c2cc(NC(=O)CSc3nnc(-c4ccccc4OC)n3N)ccc21	66% (active)
CCOc1ccccc1N1CCN(c2nc(N)c(C#N)c(CC#N)c2C#N)CC1	-11.4%
CN(C)c1ccc(-c2nn3c(-c4cccnc4)nnc3s2)cc1	-11.9%
O=C(CSc1nnc(-c2ccco2)c(-c2ccco2)n1)Nc1ccccc1	1.2%
COc1ccc(/C=N/n2cnnc2SCc2ccccc2)cc1	5.9%
CN1CCN(CCC(=O)N2c3ccccc3Sc3ccc(Cl)cc32)CC1	35.1%
CCC1CCCCN1S(=O)(=O)c1ccc(C(=O)Nc2nnc(-c3ccccc3Cl)o2)cc1 (stereo not drawn)	76.1% (active)
Cc1cc(C)nc(/N=C2\NC(=O)CC(C(=O)O)N2c2ccc(Oc3ccccc3)cc2)n1 (stereo not drawn)	3.8%
CN1Cc2cc(C(=O)c3cc(Cl)cc(CSc4ncccn4)c3O)cnc2NC1=O	66.2% (active)
O=C(COc1ccccc1Br)NCc1ccco1	-11.3%
CN1CCN(CCCN2c3ccccc3Sc3ccc(Cl)cc32)CC1	82.7% (active)
COc1ccc(Cn2c(-c3ccco3)nc3oc4ccccc4c(=O)c3c2=O)cc1	8.5%
CC(=O)Nc1cccc(NC(=O)c2ccco2)c1	-14%
O=C(CN1CCCCC1)Nc1ccccc1NC(=O)CN1CCCCC1	-8.2%
CCc1ccc(-c2cn(-c3nc(C)cc(C)n3)c(=N)o2)cc1	54.8% (active)

Structure (SMILES)	cytotoxicity
O=C(COCCOCC(=O)N(c1ccccn1)C1CCCCC1)N(c1ccccn1)C1CCCCC1	-24%
CN(C)CCCNC(=O)CCC1CCCCC1	1.5%
O=S(=O)(c1ccc(Oc2ccc(S(=O)(=O)N3CCOCC3)cc2)cc1)N1CCOCC1	-9%
CCC(=O)Nc1cc(-c2nn(C)c(=O)c3ccccc23)ccc1N1CCCCC1	2%
CCN(c1ccccc1)S(=O)(=O)c1ccc(C(=O)Nc2nnc(COC)o2)cc1	44.5%
CC1CCc2nn(CC(=O)N3CCCCCC3)cc2C1 (stereo not drawn)	2.2%
COC(=O)c1ccsc1NC(=O)CN1C(=O)CCC1=O	-1.3%
O=C(O)c1cccc(Cn2cc(Br)cn2)c1	-3.7%
C/C(Cl)=C\Cn1c(N2CCCCCC2)nc2c1c(=O)n(C)c(=O)n2C	12%
c1cncc(C2Nc3ccccc3-c3nc4ccccc4n32)c1 (stereo not drawn)	3.3%
Oc1ccc(Nc2nc(NCC3CCCO3)c3ccccc3n2)cc1 (stereo not drawn)	46.8%
COc1ccc(-n2nnnc2SCC(=O)c2cccc(OC)c2)cc1	25.7%
Cc1nc(NCC2CCCO2)c2nnn(Cc3ccccc3)c2n1 (stereo not drawn)	-0.3%
CCc1c(C)sc(NC(=O)c2cccs2)c1C(=O)OC(C)C	51.6% (active)
Cc1cc(N2C(=O)C(=O)/C(=C(/O)c3ccccc3)C2c2cccc(Br)c2)no1 (stereo not drawn)	0.9%
CN(C)c1ccc(C2CC(=O)NC3=C2C(=O)CC(C)(C)C3)cc1 (stereo not drawn)	-6.4%
O=C(CSc1c2c(nc3ccc(Cl)cc13)CCCC2)N1CCN(C(=O)c2ccco2)CC1	105% (active)
COc1ccccc1N1CCN(CC(=O)Nc2c(C)n[nH]c2C)CC1	0.8%
C=CCn1c(COc2ccccc2)nnc1SCC(=O)C(C)(C)C	8.4%
COC(=O)C1=C(N)Oc2cc(C)oc(=O)c2C1c1ccncc1 (stereo not drawn)	-2.1%
O=C(CCCn1c(=S)[nH]c2cc3c(cc2c1=O)OCO3)N1CCN(c2ccccc2)CC1	-7.8%

Structure (SMILES)	cytotoxicity
CC(=O)c1sc(NC(=O)c2ccc(Cn3cc(Br)cn3)o2)nc1C	1.1%
Cc1ccc(C(C)NC(=O)c2c(C)noc2C)cc1C (stereo not drawn)	-2.1%
CCOC(=O)c1ccc(NC(=O)C2CCN(S(=O)(=O)c3ccccc3)CC2)cc1	6.6%
Nc1c(S(=O)(=O)c2cccs2)c2nc3ccccc3nc2n1/N=C/c1cccc(O)c1	65.7% (active)
Cc1ccc(-c2nnn(CC(=O)N(Cc3cccs3)C(C(=O)NC(C)(C)C)c3ccco3)n2)o1 (stereo not drawn)	-2.9%
COc1ccc(-c2noc(C)c2-c2ccc3ccccc3n2)c(O)c1	54.3% (active)
Cn1cnc2c(N3CCCCC3)nccc21	3.7%
CCC(=O)N/C=C/n1cnc2cc(C(F)(F)F)ccc21	15.3%
O=C(O)CSCCC(=O)Nc1ccc(F)cc1	-3.7%
CCOC(=O)CSC1=C(C#N)C(=O)NC(c2ccc(OC)c(OC)c2)S1 (stereo not drawn)	70.5% (active)
Cc1cccc(CN2CCN(C(=O)c3ccccc3F)CC2)c1	-6.8%
COc1ccc(-c2nnnn2CCc2ccccc2)cc1	-2.2%
COc1cc(NC(=O)c2ccccc2)c(OC)cc1NC(C)=O	-2.1%
Nn1c(Nc2ccccc2)nc2sc3c(c2c1=O)CCC3	61.4% (active)
Cc1csc2ncc(C(=O)NCc3ccccn3)c(=O)n12	-11.8%
N#Cc1c(N2CCCC2)nc(N)c2c(N)nc(N3CCCC3)cc12	-2.8%
COC(=O)c1ccccc1S(=O)(=O)N(Cc1ccco1)Cc1cc2cc(OC)ccc2[nH]c1=O	-1.7%
COc1cc(-c2nc3cnccc3n2C)cc(OC)c1OC	-11.3%
O=C(COc1ccccc1)N1CCN(c2ncnc3c2cnn3-c2ccccc2)CC1	5.3%
COc1ccc2c(c1)C(=O)CC(c1ccccc1F)O2 (stereo not drawn)	7.5%
Cn1c(Cl)cnc1C1CC(=O)c2cc(Cl)ccc2O1 (stereo not drawn)	67.1% (active)
